Laboratory results as given in PubChem BioAssay AID1345085 (National Center for Advancing Translational Sciences (NCATS), 2018).
Records with an inconclusive call do not appear. Active and inactive are the calls of the source. Calls come from the whole dose curve; as a rule, active = well fitted cell-killing curve with a large enough effect; inconclusive = small, poorly fitted or top-dose-only effect, or effect the other way; inactive = no such curve, though single readings can be large or run the other way.
% is set by controls: 0 for no effect and ±100 for the full control effect; potency is the fitted concentration of half-maximal effect.
Note: nearly all actives have a fitted effect of over 55% in size.

These compounds were tested on PA-1 (assay: Confirmatory qHTS for gynecologic anti-cancer compounds from libraries of approved drugs and bioactive compounds). Conditions: gynecologic cancer cell panel viability, ATPlite luminescence, 48 h; series mostly up to 57.6 µM; activity change, negative = viability loss: at the top concentration.
Outline: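 Viability is measured as ATP-dependent luciferase light using ATPlite, read 15 min after reagent addition at room temperature. Compounds, in DMSO, span 57.5 uM down to 0.977 nM over 11 threefold steps for 48 h.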
In the case of `CC(C)[C@@H](CS(=O)(=O)C(C)C)N1C(=O)[C@@](C)(CC(=O)O)C[C@H](c2cccc(Cl)c2)[C@H]1c1ccc(Cl)cc1`, the Potency is reported as 2430 nM (active).
In the case of `Cc1nc(N)nc(N)c1-c1ccc(Cl)c(Cl)c1`, the Potency is reported as 1370 nM (active).
In the case of `CCC1C(=O)N(C)c2cnc(Nc3ccc(C(=O)NC4CCC(N5CCN(CC6CC6)CC5)CC4)cc3OC)nc2N1C(C)C` (stereo not given), the Potency is reported as 76.9 nM (active).
With `CCCCN(CCCC)C(=O)CN1C[C@H](c2ccc3c(c2)OCO3)[C@@H](C(=O)O)[C@@H]1c1ccc(OC)cc1` the “activity change, negative = viability loss” value was 3.06% (inactive).
In the case of `FC(F)(F)c1ccc(/C=C/c2nc(COc3ccc(CCCCn4ccnn4)cc3)co2)cc1`, the Potency is reported as 19.3 nM (active).
`CC[C@]1(O)C[C@@H]2CN(CCc3c([nH]c4ccccc34)[C@@](C(=O)OC)(c3cc4c(cc3OC)N(C)[C@H]3[C@@](O)(C(=O)OC)[C@H](OC(C)=O)[C@]5(CC)C=CCN6CC[C@]43[C@@H]65)C2)C1` was tested, and the Potency was 109 nM (active).
With `OC[C@H]1O[C@@H](n2cnc3c(=S)nc[nH]c32)[C@H](O)[C@@H]1O` the Potency was 2730 nM (active).
In the case of `CN[C@@H](C)C(=O)N[C@H]1CN(C(=O)CC(C)C)CC[C@H]2CC[C@@H](C(=O)NC(c3ccccc3)c3ccccc3)N2C1=O`, the “activity change, negative = viability loss” value is reported as -1.71% (inactive).
With `N#CC1(c2cccc(C(=O)Nc3cc(Oc4ccc5nc(NC(=O)C6CC6)sc5n4)ccc3F)c2Cl)CC1` the Potency was 8630 nM (active).
For `CN(C[C@@H]1COCCO1)S(=O)(=O)Nc1ccc2ccc3ncc(-c4cnn(C)c4)cc3c(=O)c2c1`, the Potency was 17200 nM (active).
For `CN(C)c1ccc(-c2nc3ncc(Cl)c(N4CCN(CC(=O)Nc5nccs5)CC4)c3[nH]2)cc1`, the Potency was 3350 nM (active).
In the case of `Cc1c(NC(=O)OCC2COCCN2)cn2ncnc(Nc3ccc4c(cnn4Cc4cccc(F)c4)c3)c12` (stereo not given), the Potency is reported as 27300 nM (active).
`CCc1nc(C(N)=O)c(Nc2ccc(N3CCC(N4CCN(C)CC4)CC3)c(OC)c2)nc1NC1CCOCC1` was tested, and the Potency was 1060 nM (active).
With `COc1cc2c(NC3CCN(C(C)C)CC3)nc(C3CCCCC3)nc2cc1OCCCN1CCCC1` the Potency was 17200 nM (active).
`CC(C)n1c(/C=C/[C@@H](O)C[C@@H](O)CC(=O)O)c(-c2ccc(F)cc2)c2ccccc21` was tested, and the Potency was 24300 nM (active).
`O=C(NOC[C@H](O)CO)c1ccc(F)c(F)c1Nc1ccc(I)cc1F` was tested, and the Potency was 3850 nM (active).
With `Cn1cc(-c2ccc3ncc(Cc4ccc5ncccc5c4)n3n2)cn1` the “activity change, negative = viability loss” value was 6.59% (inactive).
`COc1cc(Nc2c(C#N)cnc3cc(OCCCN4CCN(C)CC4)c(OC)cc23)c(Cl)cc1Cl` was tested, and the Potency was 13700 nM (active).
With `COc1cccc2cc(-c3nc(C4CCC(C(=O)O)CC4)n4ncnc(N)c34)[nH]c12` (stereo not given) the Potency was 9680 nM (active).
For `Cc1cc(C(C)Nc2ccccc2C(=O)O)c2nc(N3CCOCC3)cc(=O)n2c1` (stereo not given), the Potency was 21700 nM (active).
In the case of `CC[C@H](CC#N)OC(=O)N[C@@H](C)c1cccc(NC(=O)Nc2ccc(-c3cnco3)c(OC)c2)c1`, the Potency is reported as 217 nM (active).
With `Cn1cnc([N+](=O)[O-])c1Sc1ncnc2nc[nH]c12` the Potency was 5440 nM (active).
For `Cc1cnc(Nc2ccc(F)cc2Cl)nc1-c1c[nH]c(C(=O)NC(CO)c2cccc(Cl)c2)c1` (stereo not given), the Potency was 24300 nM (active).
In the case of `CCN1CCN(Cc2ccc(Nc3ncc(F)c(-c4cc(F)c5nc(C)n(C(C)C)c5c4)n3)nc2)CC1`, the Potency is reported as 2430 nM (active).
For `O=C(CCCCCCC(=O)Nc1ccccc1)NO`, the Potency was 1370 nM (active).
With `CC[C@@]1(O)C(=O)OCc2c1cc1n(c2=O)Cc2cc3c(CN(C)C)c(O)ccc3nc2-1` the Potency was 273 nM (active).
`CC(C)Oc1ccc2c(=O)c(-c3ccccc3)coc2c1` was tested, and the Potency was 17200 nM (active).
`CC[C@@]1(O)C(=O)OCc2c1cc1n(c2=O)Cc2cc3cc(O)ccc3nc2-1` was tested, and the Potency was 109 nM (active).
`NS(=O)(=O)c1ccc(Nc2nc(OCC3CCCCC3)c3[nH]cnc3n2)cc1` was tested, and the “activity change, negative = viability loss” value was 35.2% (inactive).
For `CCC1=CC2CN(C1)Cc1c([nH]c3ccccc13)[C@@](C(=O)OC)(c1cc3c(cc1OC)N(C)[C@H]1[C@@](O)(C(=O)OC)[C@H](OC(C)=O)[C@]4(CC)C=CCN5CC[C@]31[C@@H]54)C2` (stereo not given in full), the Potency was 53 nM (active).
In the case of `CN1C2CCC1CC(OC(=O)[C@H](CO)c1ccccc1)C2` (stereo not given in full), the “activity change, negative = viability loss” value is reported as -5.44% (inactive).
For `COc1cc2c(c(OC)c1OC)-c1ccc(OC)c(=O)cc1[C@@H](NC(C)=O)CC2`, the Potency was 126 nM (active).
For `NC(=O)Nc1cc(-c2cccc(F)c2)sc1C(=O)NC1CCCNC1` (stereo not given), the Potency was 1720 nM (active).
`CCCC(=O)O[C@]1(C(=O)CCl)[C@@H](C)C[C@H]2[C@@H]3CCC4=CC(=O)C=C[C@]4(C)[C@@]3(F)C(=O)C[C@@]21C` was tested, and the Potency was 19300 nM (active).
With `C[C@@]1(C(=O)Nc2ccc(F)nc2)CCCN1c1nc(Nc2cc(C3CC3)[nH]n2)c2cccn2n1` the Potency was 34.3 nM (active).
`COc1cc(N2CCC(N3CCN(C)CC3)CC2)ccc1Nc1ncc(Cl)c(Nc2ccccc2S(=O)(=O)C(C)C)n1` was tested, and the Potency was 3430 nM (active).
With `CCc1c2c(nc3ccc(O)cc13)-c1cc3c(c(=O)n1C2)COC(=O)[C@]3(O)CC` the Potency was 76.9 nM (active).
For `CC[C@]1(O)C[C@H]2CN(CCc3c([nH]c4ccccc34)[C@@](C(=O)OC)(c3cc4c(cc3OC)N(C=O)[C@H]3[C@@](O)(C(=O)OC)[C@H](OC(C)=O)[C@]5(CC)C=CCN6CC[C@]43[C@@H]65)C2)C1`, the Potency was 172 nM (active).
For `Nc1ccccc1NC(=O)c1ccc(CNc2nccc(-c3cccnc3)n2)cc1`, the Potency was 1090 nM (active).
With `CC(=O)c1cnc2ccc(-c3cc(Cl)c(O)c(Cl)c3)nc2c1NC1CCC(CN(C)C)CC1` (stereo not given) the Potency was 222 nM (active).
